The list is not random: actives were taken first. Their share in the collection is about 18%.
TDP1 cell noCPT: qHTS for Inhibitors of human tyrosyl-DNA phosphodiesterase 1 (TDP1): qHTS in cells in absence of CPT; 15% of 420,000 active; DT40 Tdp1-/- hTDP1 cells, no CPT, ATP luminescence, 48 h; Potency, µM (highest dose often 46.2 µM), hits mostly inhibitors; also: nearly all actives have a fitted effect of over 55% in size
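Luminescent ATP content (CellTiter-Glo) served as the growth readout. Knockout chicken DT40 cells expressing human TDP1 were exposed to compounds without camptothecin for a minimum 48 hr at 37 °C.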
HepG2 tox: qHTS for Inhibitors of TGF-b: Cytotox Counterscreen; HepG2 CAGA-GFP viability, ATP luminescence, 18 h; Potency, µM (top dose mostly 46.1 µM), usual class: cytotoxic; 0.76% of 410,000 active; AID 588856, 2011
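HepG2 CAGA-GFP cells (1000/well, DMEM with 1% FBS) received compound, then TGF-beta at 500 pg/mL final, and were incubated 18 hours at 37 degrees C. Viability was read by CellTiter-Glo luminescence. Media-only wells were set as complete cell-killing and DMSO as no toxicity.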
TGFb SMAD3 inh: qHTS for Inhibitors of TGF-b. 1.2% of 410,000 active. AID 588855, 2011. Potency, µM (series often up to 46.1 µM), hits mostly inhibitors. HepG2 CAGA-GFP TGF-b/SMAD3 reporter, GFP fluorescence, 18 h; TGF-beta stimulated, 500 pg/mL final; also: nearly all actives have a fitted effect of over 65% in size
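GFP signal (ex488/em500-530) from TGF-beta-stimulated HEPG2 CAGA-GFP cells, 500 pg/mL final, 18 h at 37 degrees C in DMEM plus 1% FBS, normalized to unstimulated and DMSO-stimulated controls.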
IL1B secr inh: qHTS for Inhibitors of Inflammasome Signaling: IL-1-beta AlphaLISA Primary Screen. activity change, % at 57.5 µM. 4.7% of 360,000 active. THP-1 LPS/ATP IL-1B secretion, AlphaLISA, 16 h; hits give low values. AID 743279, 2014; in the data active = activity change below about -50%; inconclusive = mostly about -30% to -49%
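Secreted IL-1B measured by AlphaLISA bead assay after 16 h compound exposure of THP-1 cells; compounds (final up to 57.5 uM) added 1 h before LPS (250 ng/mL) and ATP (1.25 mM) stimulation; lower signal means less secretion.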
DT40 TDP1 CPT: qHTS for Inhibitors of human tyrosyl-DNA phosphodiesterase 1 (TDP1): qHTS in cells in presence of CPT. 12% of 420,000 active. chicken DT40 Tdp1-/-;hTDP1 cells + 20 nM CPT, ATP luminescence, 48 h. AID 686979, 2013. Potency, µM (top dose mostly 46.2 µM), hits mostly inhibitors; also: nearly all actives have a fitted effect of over 55% in size
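Chicken DT40 Tdp1-/- cells stably complemented with human TDP1 were seeded at 400 cells/well in medium containing 20 nM camptothecin, exposed to pin-transferred compounds, and grown at 37 °C for at least 48 hr. Viability was read as ATP luminescence.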
TDP1 inh: qHTS Assay for Inhibitors of Tyrosyl-DNA Phosphodiesterase (TDP1) | recombinant TDP1, AlphaScreen DNA substrate cleavage | Potency, µM (highest dose often 130 µM), most hits filed as inhibitors | 0.28% of 350,000 active; also: nearly all actives have a fitted effect of over 40% in size
Target sequence (Q9NUW8 whole entry, looked up): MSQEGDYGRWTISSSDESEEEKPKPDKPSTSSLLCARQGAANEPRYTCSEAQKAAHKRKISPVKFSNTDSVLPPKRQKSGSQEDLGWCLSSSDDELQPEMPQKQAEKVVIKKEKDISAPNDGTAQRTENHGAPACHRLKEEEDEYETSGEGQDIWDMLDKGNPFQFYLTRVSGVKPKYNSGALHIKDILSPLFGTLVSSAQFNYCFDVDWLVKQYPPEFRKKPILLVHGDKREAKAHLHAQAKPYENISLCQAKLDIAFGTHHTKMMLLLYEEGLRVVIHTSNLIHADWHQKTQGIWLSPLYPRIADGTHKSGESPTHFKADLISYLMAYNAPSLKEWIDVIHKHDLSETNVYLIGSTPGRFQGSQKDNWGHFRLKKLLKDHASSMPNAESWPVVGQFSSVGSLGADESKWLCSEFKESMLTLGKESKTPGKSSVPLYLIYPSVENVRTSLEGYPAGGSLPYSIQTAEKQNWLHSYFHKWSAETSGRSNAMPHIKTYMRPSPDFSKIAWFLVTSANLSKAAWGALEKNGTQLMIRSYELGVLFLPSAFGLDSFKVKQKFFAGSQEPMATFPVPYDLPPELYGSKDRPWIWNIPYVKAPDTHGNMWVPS
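Signal: AlphaScreen proximity between streptavidin donor and anti-FITC acceptor beads on intact substrate. Reaction: Tdp1 1 nM, substrate 15 nM final, 5 min RT after 15 min compound preincubation.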
Large screens that a line does not name were inactive; ! = a repeat was not active. Unless noted, calls follow the shape of the dose curve; as a rule, active = well fitted curve in the direction sought with a large enough effect; inconclusive = small, poorly fitted or top-dose-only effect, or another doubt; inactive = no such curve, though single readings can be large; an effect the other way counts as inactive or inconclusive.

COc1ccc(CNC(=O)c2ccc(CS(=O)(=O)c3ccc(Br)cc3)o2)cc1	TDP1 cell noCPT 23µM!, DT40 TDP1 CPT 23µM
CCN1CCN(c2nc(N)c([N+](=O)[O-])c(Nc3ccc(C)c(C)c3)n2)CC1	TDP1 cell noCPT 16µM, DT40 TDP1 CPT inconclusive
C[C@H]1CCC[C@]2(C)C[C@H]3OC(=O)C(CN4CCCCCC4)[C@H]3C=C12 (some centres not stated)	TDP1 cell noCPT inconclusive, TGFb SMAD3 inh inconclusive, IL1B secr inh -98, DT40 TDP1 CPT inconclusive (no result: TDP1 inh)
CCCCn1nc2cc(C(=O)NCc3ccccc3OC)ccc2c1OCC	none
Cc1oc(-c2ccc(C(=O)Nc3ccc(F)cc3)cc2)nc1COc1ccccc1	TDP1 cell noCPT inconclusive, DT40 TDP1 CPT inconclusive (no result: IL1B secr inh)
NC(=O)c1ccccc1N/C=C/C(=O)c1ccc(Cl)cc1Cl	TDP1 cell noCPT 18µM, IL1B secr inh -55, DT40 TDP1 CPT inconclusive
CN(C(=O)c1ccc(NC(=O)C2CCCN(C(=O)OC(C)(C)C)C2)cc1)C1CCC1 (configuration not stated)	TDP1 cell noCPT 16.4µM, TGFb SMAD3 inh inconclusive, DT40 TDP1 CPT inconclusive
CCCS(=O)(=O)NC(=O)C1(C)CCCN(C(=O)c2cc(F)ccc2C)C1 (configuration not stated)	none (no result: TDP1 inh)
CCCCCCCCCCOC(=O)Cn1c(COc2ccc(OC)cc2)[n+](C)c2ccccc21	TDP1 cell noCPT 2.59µM, HepG2 tox 11.2µM!, TGFb SMAD3 inh 10µM, IL1B secr inh -107.9!, DT40 TDP1 CPT 2.59µM
CCNS(=O)(=O)c1ccc(Br)c(C(=O)OC(C)C(=O)NCC2CCCCC2)c1 (configuration not stated)	TDP1 cell noCPT inconclusive
Cn1ncc2c(N3CCN(c4ccc(F)cc4)CC3)ncnc21	TDP1 cell noCPT 18µM, DT40 TDP1 CPT inconclusive (no result: IL1B secr inh)
CC1=C(C(=O)N(C)C)CC(CC(=O)NC2CC2)C(=O)N1CCC1=CCCCC1 (configuration not stated)	none (no result: TDP1 inh)
Cc1ccc(C(OCC(O)CNC(C)c2ccccc2)c2ccccc2)cc1 (configuration not stated)	TDP1 cell noCPT 12µM, TGFb SMAD3 inh inconclusive, IL1B secr inh -107, DT40 TDP1 CPT 7.3µM
O=C(CSc1nc2ccccc2c(=O)n1CC1CCCO1)N1CCN(c2ccccc2)CC1 (configuration not stated)	TDP1 cell noCPT 23µM, DT40 TDP1 CPT 26µM (no result: TDP1 inh)
O=C(O)c1cccc(NS(=O)(=O)c2ccc(S(=O)(=O)N3CCOCC3)cc2)c1	none
COc1ccc(-c2csc(C(NC(C)=O)c3cccc(F)c3)n2)cn1 (configuration not stated)	TDP1 cell noCPT inconclusive, DT40 TDP1 CPT 15µM (no result: TDP1 inh)
COc1ccccc1NC(=O)c1cc(OC)c(OC)cc1[N+](=O)[O-]	none
CC(C)C[C@H]1CNC(=S)N1C[C@H]1CCCN1C[C@H](Cc1ccc(O)cc1)N1C[C@H](Cc2ccccc2)N(CCc2ccccc2)C1=S	TDP1 cell noCPT inconclusive, TGFb SMAD3 inh inconclusive, DT40 TDP1 CPT inconclusive (no result: TDP1 inh)
CC(=O)c1ccc(NC(=O)c2ccc(C)c(S(=O)(=O)N3CCOCC3)c2)cc1	TDP1 cell noCPT inconclusive
COc1ccc(C(=O)C(CN2CCCC2)c2ccccc2)cc1 (configuration not stated)	TDP1 cell noCPT 3.2µM, HepG2 tox 32µM, TGFb SMAD3 inh 11µM, IL1B secr inh -109, DT40 TDP1 CPT 4µM
N#CCCn1cc(C(=O)O)c(-c2cccs2)n1	none
COc1cc(Cl)ccc1OCc1cc(C(=O)N2C[C@H]3CC[C@H]2C3)no1	DT40 TDP1 CPT inconclusive
COc1ccccc1Nc1nn2c(=O)c3ccc(C(=O)NCc4ccc(F)cc4)cc3nc2s1	TDP1 cell noCPT 2.3µM, HepG2 tox 4µM, TGFb SMAD3 inh 3.2µM, DT40 TDP1 CPT 3.7µM (no result: IL1B secr inh)
COc1cc(N)c(C(=O)c2nccc3cc(OC)c(OC)cc23)cc1OC	none (no result: TDP1 inh)
COc1ccc(CNC(=O)CN2CCN(c3ccc(F)cc3)CC2)cc1	none (no result: TDP1 inh)
CCN(CC)CC1CN(N=Cc2ccc([N+](=O)[O-])o2)C(=O)O1 (configuration not stated)	TDP1 cell noCPT 16µM, TGFb SMAD3 inh inconclusive, DT40 TDP1 CPT 15µM (no result: TDP1 inh)
CCc1ccc(C(=O)CN2C(=O)NC3(CCc4ccccc43)C2=O)cc1 (configuration not stated)	DT40 TDP1 CPT inconclusive
COc1cccc(NC(=S)NC(=O)/C=C/c2ccco2)c1	TDP1 cell noCPT 14.6µM, TGFb SMAD3 inh inconclusive, DT40 TDP1 CPT 18.4µM
O=[N+]([O-])c1ccc(Sc2cc[n+]([O-])c3ccccc23)c([N+](=O)[O-])c1	TDP1 cell noCPT 2.06µM, IL1B secr inh -108.2, DT40 TDP1 CPT 2.59µM
CCCOc1ccccc1C1CC(=O)NC2=C1C(=O)CCC2 (configuration not stated)	TDP1 cell noCPT 4.1µM, DT40 TDP1 CPT 4.1µM
O=C(O)C1C2CCC(O2)C1C(=O)NCc1ccc(Cl)cc1 (configuration not stated)	none
O=c1c2ccccc2nc(-c2ccoc2)n1CCc1ccccc1	TDP1 cell noCPT 6.51µM, DT40 TDP1 CPT 7.31µM
COc1cc2c3c(c1OC)-c1cc4c(cc1CC3(C#N)N(C(=O)c1ccccc1)CC2)OCO4 (configuration not stated)	TDP1 cell noCPT inconclusive, DT40 TDP1 CPT inconclusive (no result: TDP1 inh)
C=CCn1c(SCC(=O)N2CC(=O)Nc3ccccc32)nc2scc(-c3cccs3)c2c1=O	TDP1 cell noCPT 18µM, DT40 TDP1 CPT inconclusive
CN(CC(=O)Nc1ccccc1Cl)C(=O)COC(=O)CCN1C(=O)C2CC=CCC2C1=O (configuration not stated)	none
CCC(CO)Oc1cc(NCc2cccc(OC)c2)c2ncn(C(C)C)c2c1 (configuration not stated)	TDP1 cell noCPT inconclusive, DT40 TDP1 CPT 21µM
CC(OC(=O)c1nccnc1N)C(=O)Nc1ccc(S(=O)(=O)N2CCCC2)cc1 (configuration not stated)	none
O=[N+]([O-])c1ccccc1COc1ccc(Cl)c2cccnc12	none (no result: TDP1 inh)
COc1ccc(-n2ccnc2SCC(=O)NO)cc1	DT40 TDP1 CPT inconclusive
COc1ccc(CNC(=O)CCCN2C(=O)CSc3c2c(C)nn3-c2ccccc2)c(OC)c1	TDP1 cell noCPT 16.4µM, TGFb SMAD3 inh inconclusive, DT40 TDP1 CPT inconclusive (no result: IL1B secr inh)
O=C(NCc1ccccc1Cl)c1ccc(CS(=O)(=O)c2ccccc2)o1	none
Cc1ccc(N2C(=O)CS(=O)(=O)C23C(=O)N(Cc2ccccc2C)c2ccccc23)cc1Cl (configuration not stated)	TDP1 cell noCPT inconclusive, DT40 TDP1 CPT inconclusive (no result: IL1B secr inh)
